About 3,300 (8.5%) of roughly 39,000 compounds were called active. Only a selection was taken, and actives are over-represented in it overall.

This experiment has as its system HepG2. The experiment can be described thus: cytotoxicity call (relative viability < 0.9). The following applies: 10 µM.
On to `C[C@@H]1CCCCO[C@@H](CN(C)Cc2ccc(Cl)c(Cl)c2)[C@@H](C)CN([C@H](C)CO)C(=O)c2cc(NS(C)(=O)=O)ccc2O1`, for which the cytotoxicity call is “inactive”.
`C[C@@H](O)C#Cc1ccc2c(c1)O[C@@H](CN(C)C(=O)c1ccncc1)[C@@H](C)CN([C@@H](C)CO)S2(=O)=O`: the cytotoxicity call is “inactive”.
In the case of `O=C(C[C@@H]1C[C@H]2c3cc(NC(=O)c4ccc5c(c4)OCO5)ccc3O[C@H]2[C@H](CO)O1)NCCc1ccccc1`, the cytotoxicity call was “inactive”.
The same measure for `Cc1c(-c2c(-c3ccc(F)o3)sc3ncnc(O[C@H](Cc4ccccc4OCc4ccnn4CC(F)(F)F)C(=O)O)c23)ccc(OCCN2CCN(C)CC2)c1Cl`: “active”.
As for `C[C@H]1CN([C@@H](C)CO)S(=O)(=O)c2ccc(C#CCN(C)C)cc2O[C@@H]1CN(C)Cc1ccc(F)cc1`, the entry is “inactive”; as for `CCC(=O)C12CC3CC(CC(C3)C1)C2`, “inactive”.
As for `Oc1c(Cl)cc(Cl)cc1Sc1cc(Cl)cc(Cl)c1O`, the entry is “active”.
Regarding `C[C@@H]1CN([C@H](C)CO)C(=O)Cc2cc(NC(=O)NC3CCCCC3)ccc2O[C@H]1CN(C)Cc1ccc(Cl)c(Cl)c1`, the cytotoxicity call is “inactive”.
Regarding `COc1cc(OC)c(S(=O)(=O)N(C)Cc2ccccc2)cc1S(=O)(=O)N(C)Cc1ccccc1`, the cytotoxicity call is “inactive”.
For `Cc1ccc(S(=O)(=O)N(C)C[C@H]2Oc3ccc(NC(=O)C4CC4)cc3C(=O)N([C@@H](C)CO)C[C@H]2C)cc1`, the cytotoxicity call was “inactive”.
Regarding `O=C(NCC(F)(F)F)[C@H]1[C@H](CO)[C@H]2Cn3c(cccc3=O)[C@H]2N1C(=O)C1CCC1`, the cytotoxicity call was “inactive”.
As for `CS(=O)(=O)Nc1ccc2c(c1)[C@@H]1C[C@@H](CC(=O)NCc3ccc(-c4ccccc4)cc3)O[C@@H](CO)[C@@H]1O2`, the entry is “inactive”.
With `C[C@H]1CN([C@@H](C)CO)C(=O)Cc2cc(NC(=O)CCCCCC(=O)Nc3ccccc3N)ccc2O[C@@H]1CN(C)Cc1ccc(Oc2ccccc2)cc1`, the cytotoxicity call is “inactive”.
The same measure for `C[C@@H]1CCCCO[C@H](CN(C)Cc2ccncc2)[C@H](C)CN([C@@H](C)CO)C(=O)c2cc(NC(=O)Nc3ccc4c(c3)OCO4)ccc2O1`: “inactive”.
For the molecule `Cc1ccc(S(=O)(=O)Nc2ccc3c(c2)C(=O)N([C@@H](C)CO)C[C@@H](C)[C@H](CN(C)C(=O)C2CCCCC2)OCCCC[C@@H](C)O3)cc1`, the cytotoxicity call is “inactive”.
The same measure for `CCCC(C(=O)OCCN(CC)CC)(c1ccccc1)c1ccccc1.Cl`: “active”.
As for `C[C@@H]1CCCCO[C@H](CN(C)S(=O)(=O)c2ccc(F)cc2)[C@@H](C)CN([C@H](C)CO)C(=O)c2cc(NC(=O)Nc3ccc(C(F)(F)F)cc3)ccc2O1`, the entry is “active”; as for `C[C@@H]1CN([C@H](C)CO)S(=O)(=O)c2ccc(C#Cc3ccc(F)cc3)cc2O[C@@H]1CN(C)CC1CC1`, “inactive”; as for `Cc1cccc(C)c1OCC(C)N.Cl` (centres undefined), “active”.
As for `O=C(C[C@H]1C[C@@H]2c3cc(NC(=O)C4CCOCC4)ccc3O[C@@H]2[C@@H](CO)O1)NCCN1CCCCC1`, the entry is “inactive”; as for `COc1ccc(NC(=O)Nc2ccc3c(c2)CC(=O)N([C@H](C)CO)C[C@H](C)[C@@H](CN(C)Cc2ccc(-c4ccccc4)cc2)O3)cc1`, “inactive”.
As to `C[C@@H]1CN([C@H](C)CO)C(=O)c2cc(NS(C)(=O)=O)ccc2O[C@@H]1CN(C)Cc1ccc(C(=O)Nc2ccccc2N)cc1`, the cytotoxicity call was “inactive”.
Take `Cc1ccc(S(=O)(=O)N(C)C[C@@H]2OCCCC[C@H](C)Oc3ccc(NC(=O)CCC(F)(F)F)cc3C(=O)N([C@@H](C)CO)C[C@@H]2C)cc1`: the cytotoxicity call was “active”.
`C[C@@H]1CN([C@H](C)CO)C(=O)c2cc(NS(=O)(=O)c3ccc(F)cc3)ccc2O[C@H]1CN(C)C(=O)Nc1ccc(C(F)(F)F)cc1`: the cytotoxicity call was “inactive”.
With `Cc1noc(C)c1S(=O)(=O)Nc1ccc2c(c1)CC(=O)N([C@@H](C)CO)C[C@H](C)[C@H](CN(C)Cc1ccncc1)O2`, the cytotoxicity call was “inactive”.
On to `COc1ccc(S(=O)(=O)N(C)C[C@@H]2Oc3cc(C#CC4CC4)ccc3S(=O)(=O)N([C@H](C)CO)C[C@@H]2C)cc1`, for which the cytotoxicity call was “inactive”.
As for `C[C@@H]1CCCCO[C@H](CN(C)C(=O)Nc2ccc(C(F)(F)F)cc2)[C@@H](C)CN([C@@H](C)CO)C(=O)c2cc(NC(=O)Nc3ccc(C(F)(F)F)cc3)ccc2O1`, the entry is “inactive”; as for `OC[C@@H]1CC[C@@H]2O[C@H](CCc3ccc(C#Cc4ccccc4)cc3)[C@H](n3cc(-c4ccccc4)nn3)C[C@@H]2O1`, “inactive”.
The same measure for `C[C@H]1CN([C@@H](C)CO)C(=O)CCCn2cc(nn2)CO[C@@H]1CN(C)C(=O)Nc1ccnc(N2CCOCC2)c1`: “inactive”.
The same measure for `Cc1ccc(S(=O)(=O)N(C)C[C@@H]2Oc3ccc(NC(=O)C4CC4)cc3CC(=O)N([C@@H](C)CO)C[C@H]2C)cc1`: “inactive”; for `COc1ccc(NC(=O)Nc2ccc3c(c2)CC(=O)N([C@H](C)CO)C[C@@H](C)[C@@H](CN(C)CC2CCCCC2)O3)cc1`: “active”; for `CO[C@H]1CN(C)C(=O)c2cc(NC(=O)NC(C)C)ccc2OC[C@H](C)N(Cc2ccc(-c3ccccn3)cc2)C[C@H]1C`: “inactive”.
For the molecule `C[C@@H]1CN([C@H](C)CO)C(=O)Cc2cc(NC(=O)Nc3cccc4ccccc34)ccc2O[C@H]1CN(C)Cc1ccc(-c2ccccc2)cc1`, the cytotoxicity call is “inactive”.
The same measure for `CC(C)NC(=O)Nc1ccc2c(c1)C(=O)N([C@@H](C)CO)C[C@@H](C)[C@@H](CN(C)C(=O)Nc1ccccc1)OCCCC[C@H](C)O2`: “inactive”; for `CC(C)NC(=O)[C@H]1CC[C@@H](n2c(NC(=O)c3ccc(F)cc3)nc3ccc(CN4CCC(C(C)(C)O)CC4)cc32)CC1`: “active”; for `CC(C)c1cccc(C(C)C)c1NC(=O)Cc1cccs1`: “inactive”.
The same measure for `COc1ccc(NC(=O)Nc2ccc3c(c2)CC(=O)N([C@H](C)CO)C[C@H](C)[C@@H](CN(C)Cc2ccc(C(F)(F)F)cc2)O3)cc1`: “inactive”; for `C[C@@H]1CCCCO[C@H](CN(C)CC2CC2)[C@H](C)CN([C@@H](C)CO)C(=O)c2cc(NC(=O)Nc3ccccc3)ccc2O1`: “inactive”.
`CN[C@@H]1[C@@H](O)[C@@H](O[C@@H]2[C@@H](O)[C@H](O[C@H]3O[C@H]([C@@H](C)NC)CC[C@H]3N)[C@@H](N)C[C@H]2N)OC[C@]1(C)O`: the cytotoxicity call is “inactive”.
For `C[C@@H]1CN([C@@H](C)CO)C(=O)c2cc(NC(=O)Nc3ccccc3)ccc2O[C@@H](C)C/C=C/CO[C@H]1CN(C)S(=O)(=O)c1ccc(F)cc1`, the cytotoxicity call is “active”.
As for `C[C@H]1CCCCO[C@@H](CN(C)CC2CCCCC2)[C@@H](C)CN([C@@H](C)CO)C(=O)c2cc(NC(=O)Nc3ccc(C(F)(F)F)cc3)ccc2O1`, the entry is “active”; as for `COc1ccccc1S(=O)(=O)N(C)C[C@@H]1Oc2cc(C#CCC(C)C)ccc2S(=O)(=O)N([C@H](C)CO)C[C@H]1C`, “inactive”; as for `C[C@H](CO)N1C[C@H](C)[C@H](CN(C)CC2CC2)OCCCC[C@H](C)Oc2ccc(NC(=O)Nc3ccc(F)cc3)cc2C1=O`, “inactive”.
As for `COc1ccc([Si](C)(C)[C@@H]2[C@@H](CCO)O[C@]3(C(=O)N(Cc4ccccc4)c4ccc(N5C(=O)c6ccccc6Oc6ccccc65)cc43)[C@H]2C)cc1`, the entry is “inactive”.
As for `CNCc1cc(C)nn1C`, the entry is “inactive”; as for `COc1cccc(C#Cc2cnc3c(c2)C(=O)N([C@H](C)CO)C[C@@H](C)[C@@H](CN(C)C(=O)C2CCOCC2)O3)c1`, “inactive”; as for `Cc1noc(C)c1NC(=O)N(C)C[C@H]1OCCCC[C@@H](C)Oc2ccc(NC(=O)Cc3ccccc3)cc2C(=O)N([C@H](C)CO)C[C@@H]1C`, “inactive”.
For the molecule `COc1ccc(C(=O)Nc2cccc(CN3C(=O)[C@@]4(O[C@@H](CC(=O)N5Cc6ccccc6C[C@H]5CO)[C@H]([Si](C)(C)c5ccc(OC)cc5)[C@H]4C)c4ccccc43)c2)cc1`, the cytotoxicity call is “active”.
The same measure for `Nc1cnn([C@H]2O[C@@H](COC(=O)c3ccccc3)[C@@H](O)[C@@H]2O)c(=O)n1`: “inactive”.
As for `C[C@H]1CN([C@@H](C)CO)C(=O)CCCn2cc(nn2)CO[C@@H]1CN(C)S(=O)(=O)c1ccc(-n2cccn2)cc1`, the entry is “inactive”; as for `O=C(Nc1nn[nH]n1)C1CCCCC1`, “inactive”; as for `C[C@H](CO)N1C[C@H](C)[C@@H](CN(C)C(=O)C2CCCCC2)OCCCC[C@H](C)Oc2ccc(NC(=O)CCC(F)(F)F)cc2C1=O`, “inactive”.
As for `COc1cccc(-c2cn(CC[C@H]3CC[C@@H](NC(=O)CN(C)C)[C@H](CO)O3)nn2)c1`, the entry is “inactive”; as for `O=C(Cc1ccncc1)Nc1ccc2c(c1)[C@H]1C[C@H](CC(=O)N3CCc4ccccc4C3)O[C@@H](CO)[C@H]1O2`, “inactive”; as for `C[C@H](CO)N1C[C@H](C)[C@H](CN(C)C(=O)c2ccncc2)OCCCC[C@H](C)Oc2ccc(NS(=O)(=O)c3ccc(Cl)cc3)cc2C1=O`, “inactive”.
With `CN(C)C(=O)C[C@H]1CC[C@H](NC(=O)C2CCOCC2)[C@H](CO)O1`, the cytotoxicity call was “inactive”.
As for `C[C@H]1CN([C@@H](C)CO)S(=O)(=O)c2ccc(C#CCC3CCCC3)cc2O[C@H]1CN(C)C(=O)c1cnccn1`, the entry is “inactive”; as for `CN1C=C(C(=O)OCCS(C)(=O)=O)C(C(=O)OCCS(C)(=O)=O)=CC(CCCO)=C[C@@H]1C1CC1`, “inactive”.
As for `C[C@@H]1O[C@@H](O)[C@H](O)[C@H](O)[C@H]1O`, the entry is “inactive”; as for `CC(=O)N(O)CCCCCNC(=O)CCC(=O)N(O)CCCCCNC(=O)CCC(=O)N(O)CCCCCN`, “active”.
As for `Cc1noc(C)c1S(=O)(=O)Nc1ccc2c(c1)C(=O)N([C@H](C)CO)C[C@H](C)[C@H](CN(C)C(=O)Nc1ccccc1)OCCCC[C@H](C)O2`, the cytotoxicity call was “inactive”.
`COc1ccc(S(=O)(=O)Nc2ccc3c(c2)CC(=O)N([C@@H](C)CO)C[C@@H](C)[C@@H](CN(C)S(C)(=O)=O)O3)cc1`: the cytotoxicity call is “inactive”.
As for `C[C@H](CO)N1C[C@H](C)[C@H](CN(C)Cc2ccc(C(F)(F)F)cc2)Oc2ccc(NC(=O)Nc3ccc(C(F)(F)F)cc3)cc2CC1=O`, the entry is “active”.
On to `CC(C)Oc1oc(C(=O)NC2CCCCC2)c(-c2ccc(Cl)cc2)c1S(=O)(=O)c1ccc(Cl)cc1`, for which the cytotoxicity call was “inactive”.

Source of the values: the antibiotic and cytotoxicity screens of Wong et al. (2023).
